Screening data: PubChem BioAssay, National Center for Advancing Translational Sciences (NCATS)
FBPA Giardia inh: inhibitors of Giardia lamblia fructose-1,6-bisphosphate aldolase | A8B2U2 | purified Giardia FBPA | Potency, µM (top dose mostly 59.6 µM), for inactives: at the highest dose activity, negative = inhibition, hits mostly inhibitors | actives 0.71% (n = 290,000) | AID 2451; further: nearly all actives have a fitted effect of over 55% in size
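40 nM FBPA preincubated 10 min at RT with compound (up to 57.5 uM final), then substrate plus GAPDH/TPI/NAD/arsenate coupling and diaphorase/resazurin added. Fluorescence read after 20 min at RT, 525/598 nm.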
Tb PYK inh: blocks Trypanosoma brucei pyruvate kinase; TbPYK enzyme, Kinase-Glo Plus ATP luminescence, 45 min; AID 624173; Potency, µM (series often up to 76.8 µM), without a hit: at the highest dose activity, negative = inhibition, usual class: inhibitors; Q57TT1; actives 0.12% (n = 410,000); further: nearly all actives have a fitted effect of over 50% in size
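Assay buffer: 50 mM TEA pH 7.2, 100 mM KCl, 10 mM MgCl2, 0.05% BSA, 0.01% Tween-20. Pyruvate kinase from T. brucei plus substrate met compound, then ADP (130 uM final). Luminescence was read post 45 min RT.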
RE007 growth inh: less growth of the S. pombe RE007 Vpr strain. Potency, µM (doses to about 92.2 µM), for inactives: at the highest dose activity change, negative = less growth, usual class: inhibitors. actives 0.21% (n = 360,000). S. pombe RE007 Vpr strain, BacTiter-Glo ATP luminescence, 24 h; active means well fitted falling curve with a large enough effect; inconclusive means small, poorly fitted or top-dose-only effect; inactive means no such curve, though single readings can be large or run the other way; further: nearly all actives have a fitted effect of over 50% in size
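Fission yeast RE007 carrying one integrated HIV-1 vpr copy, seeded at OD 0.01 in PMG+AL medium with 23 nL pinned compound. Grown 24 h at 30 degrees; viability read by BacTiter-Glo luminescence after 5 min.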
AmpC detergent: blocks E. coli AmpC beta-lactamase in detergent assay; P00811; AmpC hydrolysis of nitrocefin, absorbance 480 nm, 0.01% Triton; Potency, µM (top dose mostly 114 µM), without a hit: top-dose activity change, negative = inhibition, actives largely listed as inhibitors; actives 0.041% (n = 370,000); AID 485294;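 further: 0% = no-compound wells and -100% = no-enzyme wells; nearly all actives have a fitted effect of over 25% in size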
Target sequence (P00811 whole entry, looked up): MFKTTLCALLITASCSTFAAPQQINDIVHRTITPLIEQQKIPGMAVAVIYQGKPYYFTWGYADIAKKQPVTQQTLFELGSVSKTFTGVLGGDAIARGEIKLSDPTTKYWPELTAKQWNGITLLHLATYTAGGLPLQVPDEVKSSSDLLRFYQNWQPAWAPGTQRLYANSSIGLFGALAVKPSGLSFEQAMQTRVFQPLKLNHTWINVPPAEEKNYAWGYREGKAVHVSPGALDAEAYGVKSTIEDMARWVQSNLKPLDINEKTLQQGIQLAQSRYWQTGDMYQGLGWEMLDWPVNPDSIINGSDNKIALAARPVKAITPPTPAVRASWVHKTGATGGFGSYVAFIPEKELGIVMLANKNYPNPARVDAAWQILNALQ
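20 mM phosphate pH 7.0 + 0.01% (detergent screen) or 0.0001% Triton X-100; 5.3 nM AmpC reagent; cpd preinc 15 min RT; nitrocefin (800 uM stock) to start; A480 q20 s × 4 min; Activity was normalised to no-enzyme and no-compound control wells.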
AmpC inh no detg: blocks E. coli AmpC beta-lactamase in detergent-free assay. AID 485341. Potency, µM (series often up to 57.1 µM), without a hit: at the highest dose activity change, negative = inhibition, most hits filed as inhibitors. actives 0.52% (n = 330,000). AmpC nitrocefin hydrolysis, absorbance 480 nm, 0.0001% Triton. P00811;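 further: plate controls were no compound for no effect and no enzyme for full effect; nearly all actives have a fitted effect of over 20% in size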
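AmpC (5.3 nM in the dispensed reagent) in 20 mM phosphate pH 7.0 with 0.01% (detergent screen) or 0.0001% Triton X-100 was preincubated with compounds for 15 min at room temperature. Nitrocefin was then added from an 800 uM solution, and hydrolysis was followed at 480 nm.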
LmPK inhibitor: blocks Leishmania mexicana pyruvate kinase activity. Q27686. purified LmPK, Kinase-Glo ATP luminescence, 1 h. Potency, µM (series often up to 57.5 µM), for the others: top-dose activity change, negative = inhibition, usual class: inhibitors. actives 0.37% (n = 290,000). AID 1721
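Purified LmPK (0.1 nM) converted ADP (0.1 mM) to ATP with PEP (0.5 mM) in imidazole buffer pH 7.2 with KCl and MgCl2, 1 h at room temperature. ATP was read by Kinase-Glo luminescence; data normalized to uninhibited and no-enzyme controls.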
The depositor's hits bear a star; ? = inconclusive; · = no result given; ! = repeats disagree; [ ] = remark or other dose. Rows were chosen to be rich in hits. Some 1.4% of all compounds tested hit in one or more screens of this group. Unless noted, the call rests on the fitted dose curve; in most records, active means well fitted curve in the direction sought with a large enough effect; inconclusive means small, poorly fitted or top-dose-only effect, or another doubt; inactive means no such curve, though single readings can be large; an effect the other way counts as inactive or inconclusive. Unless noted, on the % scale 0 is the no-effect control and ±100 the full control effect; potency means the concentration at half of the fitted maximal effect.

SMILES	FBPA Giardia inh	Tb PYK inh	RE007 growth inh	AmpC detergent	AmpC inh no detg	LmPK inhibitor
Cc1ccc(NC(=O)Nc2cn(CC(C)C)c(=O)c3ccccc23)cc1N(C)C	·	-2%	·	-4%	·	·
CC[C@]1(O)C[C@H]2CN(CCC3=c4ccccc4=N[C]3[C@@](C(=O)OC)(c3cc4c(cc3OC)N(C)[C@H]3[C@@](O)(C(N)=O)[C@H](O)[C@]5(CC)C=CCN6CC[C@]43[C@@H]65)C2)C1	·	-7%	·	·	·	·
CCOC(=O)c1c(NC(=O)CSc2nnc(-c3c[nH]c4ccccc34)n2CC)sc2c1CCCC2	0%	-3%	2%	-5%	1.4µM*	1%
Cc1ccc2c(CNCCc3ccco3)c(C(=O)O)n(Cc3ccc(F)cc3)c2c1	·	-4%	·	0%	·	·
O=C(/C=C\Nc1ccccn1)c1ccc(Cl)cc1	2%	-15%	-19%	-4%	-16%	13µM*
Cc1cccc(-c2n[nH]c(=S)n2Cc2ccccc2)c1	8%	?	7%	-1%	-7%	18µM*
CCc1ccccc1NC(=O)Nc1nnc(N(C)Cc2ccccc2)s1	·	3%	·	-5%	·	·
O=[N+]([O-])c1ccc(NC(=S)NCCc2ccc(Cl)cc2)cc1	-4%	-6%	?	0%	0.14µM*	-1%
CC(=O)NC(=S)Nc1ccc(S(=O)(=O)N2CCOCC2)cc1	2%	-1%	25%	-2%	-9%	-1%
C[C@@H]1[C@H](O)[C@@H](C)C=CC=CCCC=CC=CC=CC=C[C@H](O[C@H]2O[C@@H](C)[C@H](O)[C@@H](N)[C@@H]2O)CC2O[C@](O)(C[C@@H](O)[C@H](O)CC[C@@H](O)C[C@@H](O)C[C@@H](O)CC(=O)O[C@H]1C)C[C@H](O)[C@H]2C(=O)O	·	0%	·	·	·	·
CCCc1ccc(S(=O)(=O)N2CCN(Cc3ccco3)CC2)cc1	1%	-9%	-9%	-8%	-8%	1%
Cc1csc(NC(=O)c2ccccc2)n1	-13%	-10%	?	-15%	-16%	-9%
COC(=O)CC1Oc2cc3oc4c(c3cc2O1)C(=O)CC(C)(C)C4 (stereo not drawn)	0%	·	·	·	·	·
CCOc1cccc(C2c3[nH]c4ccccc4c3CCN2C(=O)Cc2cccc(OCC)c2OCC)c1 (stereo not drawn)	·	6%	·	7%	·	·
CCCCCCCCCCCCCCCCCC(=O)OCCO	·	1%	·	·	·	·
Cc1ccccc1NC(=O)c1cc2ccccn2n1	0%	11%	-20%	1%	-17%	13µM*
Cc1ccc(-c2cc(C(F)F)n3ncc(C(=O)N4CCN(c5ccccn5)CC4)c3n2)cc1	-3%	-1%	-14%	-6%	11µM*	-2%
Cc1cccc(-n2c3nc(=O)[nH]c(=O)c-3cc3ccc(Cl)cc32)c1C	·	-2%	·	1%	·	·
Cc1ccccc1NC(=O)c1onc2c1CCCC2	1%	-17%	5µM*	-8%	-8%	13µM*
CCCCOc1ccc(S(=O)(=O)Nc2cccc(-c3ccc(N4CCOCC4)nn3)c2)cc1	·	-7%	·	?	·	·
O=C(N/N=C/c1ccc(O)c(O)c1)c1cccc(S(=O)(=O)N2CCCCC2)c1	-17%	-5%	6%	4%	14µM*	2%
Cc1ccc(-n2ccn(CC(=O)c3ccc(F)cc3)c(=O)c2=O)cc1C	·	6%	·	-8%	·	·
CS(=O)(=O)Nc1cccc(C2=NN(S(C)(=O)=O)C(c3ccc4c(c3)OCO4)C2)c1 (stereo not drawn)	3%	-9%	7%	-4%	40µM*	2%
Cc1oc2c(c1C(=O)c1ccccc1)C(=O)C(=O)c1ccccc1-2	1.1µM*	-3%	?	4%	-55%	3%
Cc1cc(O)c(C(C)C)cc1N=Cc1ccccc1O	3.5µM*	-21%	11%	-15%	-17%	3%
COc1ccc(NC(=O)C(=S)N2CCCC2)cc1	2%	1%	16µM*	-6%	-6%	0%
